Assays:
Assay in all cases: log2 ratio of Biotin-Ahx-Ub-VS probe labelling (fragment/DMSO); higher = less target engagement (more negative = stronger competition), active = hit call of the paper (q ≤ 0.05, log2 ratio ≤ -1)
Conditions in all cases: compound concentration: 200 uM; treatment time: 3 h
OTUD6B = target: T1, OTUD6B (UniProt Q8N6M0)
T1 sequence (whole entry): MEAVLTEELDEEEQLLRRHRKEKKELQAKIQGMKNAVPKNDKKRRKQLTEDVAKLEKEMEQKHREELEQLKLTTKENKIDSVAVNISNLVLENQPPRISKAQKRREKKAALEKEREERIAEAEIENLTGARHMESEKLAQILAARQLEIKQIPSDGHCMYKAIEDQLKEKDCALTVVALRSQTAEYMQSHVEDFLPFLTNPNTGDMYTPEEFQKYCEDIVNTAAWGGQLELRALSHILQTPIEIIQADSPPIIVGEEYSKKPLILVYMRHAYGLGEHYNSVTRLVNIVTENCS
Procedure, shortened: (§1)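 Fragment (200 µM) or vehicle was incubated for 3 h with triplicate HEK293T lysate samples of 495 µg, which were then treated with Biotin-Ahx-Ub-VS at 0.5 µM final for 1 h. Labelled DUBs were enriched on NeutrAvidin, digested with LysC and trypsin, and analysed by diaPASEF LC-MS/MS. Values are average log2 fragment/vehicle ratios from an unpaired t-test on global-median-normalised Spectronaut label-free quantities, using proteins with ≥2 unique peptides.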

OTUD7B = target: T2, OTUD7B (UniProt Q6GQQ9)
T2 sequence (whole entry): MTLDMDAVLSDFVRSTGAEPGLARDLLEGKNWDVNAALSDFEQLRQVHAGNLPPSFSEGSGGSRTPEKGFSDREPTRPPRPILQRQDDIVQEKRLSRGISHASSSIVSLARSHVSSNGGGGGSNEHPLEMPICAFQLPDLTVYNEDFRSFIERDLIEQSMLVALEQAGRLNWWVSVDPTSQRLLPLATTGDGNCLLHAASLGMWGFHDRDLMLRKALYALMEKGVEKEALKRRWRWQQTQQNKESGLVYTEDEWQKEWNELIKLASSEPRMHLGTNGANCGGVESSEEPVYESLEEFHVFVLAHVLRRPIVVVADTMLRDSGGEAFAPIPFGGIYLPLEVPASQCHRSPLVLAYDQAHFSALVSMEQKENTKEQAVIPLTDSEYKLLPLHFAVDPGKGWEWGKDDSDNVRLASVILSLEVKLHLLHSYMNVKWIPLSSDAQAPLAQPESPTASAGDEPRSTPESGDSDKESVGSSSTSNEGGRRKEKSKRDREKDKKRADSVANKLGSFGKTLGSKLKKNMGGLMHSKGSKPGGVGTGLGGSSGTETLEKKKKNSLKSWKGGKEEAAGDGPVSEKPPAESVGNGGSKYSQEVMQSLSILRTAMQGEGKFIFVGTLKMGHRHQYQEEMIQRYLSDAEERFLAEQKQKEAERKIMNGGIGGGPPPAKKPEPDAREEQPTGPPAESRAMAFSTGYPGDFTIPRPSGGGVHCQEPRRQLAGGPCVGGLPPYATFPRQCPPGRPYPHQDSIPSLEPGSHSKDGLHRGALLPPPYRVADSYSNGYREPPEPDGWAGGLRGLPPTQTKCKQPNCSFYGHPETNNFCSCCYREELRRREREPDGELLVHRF
Procedure, shortened: as §1

PRPF8 = PRPF8 (UniProt Q6P2Q9)
Procedure, shortened: as §1

PSMD7 = target: T3, PSMD7 (UniProt P51665)
T3 sequence (whole entry): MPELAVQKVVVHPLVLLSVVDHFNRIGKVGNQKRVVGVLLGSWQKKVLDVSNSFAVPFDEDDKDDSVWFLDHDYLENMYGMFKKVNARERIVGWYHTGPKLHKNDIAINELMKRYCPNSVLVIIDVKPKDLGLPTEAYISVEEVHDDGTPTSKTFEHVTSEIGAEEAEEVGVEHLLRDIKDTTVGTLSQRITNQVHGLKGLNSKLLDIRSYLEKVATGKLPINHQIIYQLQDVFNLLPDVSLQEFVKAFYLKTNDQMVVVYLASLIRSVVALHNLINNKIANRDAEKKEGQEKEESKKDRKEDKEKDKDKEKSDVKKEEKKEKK
Procedure, shortened: as §1

UCHL1 = UCHL1 (UniProt P09936)
Procedure, shortened: as §1

UCHL3 = target: T4, UCHL3 (UniProt P15374)
T4 sequence (whole entry): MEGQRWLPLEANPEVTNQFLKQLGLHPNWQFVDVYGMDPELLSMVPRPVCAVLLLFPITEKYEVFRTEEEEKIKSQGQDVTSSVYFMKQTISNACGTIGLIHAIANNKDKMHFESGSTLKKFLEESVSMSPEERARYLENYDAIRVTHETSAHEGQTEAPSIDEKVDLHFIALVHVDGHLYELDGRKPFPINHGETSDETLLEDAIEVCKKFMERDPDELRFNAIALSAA
Procedure, shortened: as §1

UCHL5 = target: T5, UCHL5 (UniProt Q9Y5K5)
T5 sequence (whole entry): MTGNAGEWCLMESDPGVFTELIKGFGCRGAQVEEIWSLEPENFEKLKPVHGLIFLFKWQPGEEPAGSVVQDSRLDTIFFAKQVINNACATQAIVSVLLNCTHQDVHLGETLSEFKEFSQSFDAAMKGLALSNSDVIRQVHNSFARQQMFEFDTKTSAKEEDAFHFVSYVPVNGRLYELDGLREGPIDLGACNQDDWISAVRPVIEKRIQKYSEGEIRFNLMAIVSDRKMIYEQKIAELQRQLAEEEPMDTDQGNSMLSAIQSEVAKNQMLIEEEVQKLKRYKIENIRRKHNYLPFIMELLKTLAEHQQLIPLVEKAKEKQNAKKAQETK
Procedure, shortened: as §1

USP10 = USP10 (UniProt Q14694)
Procedure, shortened: as §1

USP15 = target: T6, USP15 (UniProt Q9Y4E8)
T6 sequence (whole entry): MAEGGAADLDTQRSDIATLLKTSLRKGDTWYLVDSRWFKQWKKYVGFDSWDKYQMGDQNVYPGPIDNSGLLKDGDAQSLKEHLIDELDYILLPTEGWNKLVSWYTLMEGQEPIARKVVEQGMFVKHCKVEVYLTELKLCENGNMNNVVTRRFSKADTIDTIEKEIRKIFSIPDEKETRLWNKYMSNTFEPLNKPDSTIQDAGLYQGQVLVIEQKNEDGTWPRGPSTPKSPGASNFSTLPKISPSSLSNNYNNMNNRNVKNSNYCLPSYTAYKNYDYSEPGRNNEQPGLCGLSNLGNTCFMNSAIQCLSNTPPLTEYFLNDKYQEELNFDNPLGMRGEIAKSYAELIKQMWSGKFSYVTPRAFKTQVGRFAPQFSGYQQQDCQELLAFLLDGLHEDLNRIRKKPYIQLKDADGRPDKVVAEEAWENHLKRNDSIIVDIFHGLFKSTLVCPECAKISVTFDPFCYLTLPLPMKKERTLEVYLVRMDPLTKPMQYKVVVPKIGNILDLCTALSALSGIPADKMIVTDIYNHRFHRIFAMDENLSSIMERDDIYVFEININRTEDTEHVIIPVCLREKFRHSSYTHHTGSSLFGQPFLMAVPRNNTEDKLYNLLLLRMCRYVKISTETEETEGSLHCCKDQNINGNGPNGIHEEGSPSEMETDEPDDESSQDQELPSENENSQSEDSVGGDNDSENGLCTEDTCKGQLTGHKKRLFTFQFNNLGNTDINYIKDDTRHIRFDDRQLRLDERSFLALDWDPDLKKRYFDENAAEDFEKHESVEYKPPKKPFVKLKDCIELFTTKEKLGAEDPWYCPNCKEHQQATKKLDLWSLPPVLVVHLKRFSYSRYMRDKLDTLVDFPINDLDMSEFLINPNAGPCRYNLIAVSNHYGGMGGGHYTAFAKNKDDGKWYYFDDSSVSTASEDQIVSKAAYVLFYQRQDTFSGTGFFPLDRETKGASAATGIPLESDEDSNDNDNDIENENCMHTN
Procedure, shortened: as §1

USP16 = USP16 (UniProt Q9Y5T5)
Procedure, shortened: as §1

Measured: log2 ratio of Biotin-Ahx-Ub-VS probe labelling

Chain of USP16 (Q9Y5T5 whole entry, looked up): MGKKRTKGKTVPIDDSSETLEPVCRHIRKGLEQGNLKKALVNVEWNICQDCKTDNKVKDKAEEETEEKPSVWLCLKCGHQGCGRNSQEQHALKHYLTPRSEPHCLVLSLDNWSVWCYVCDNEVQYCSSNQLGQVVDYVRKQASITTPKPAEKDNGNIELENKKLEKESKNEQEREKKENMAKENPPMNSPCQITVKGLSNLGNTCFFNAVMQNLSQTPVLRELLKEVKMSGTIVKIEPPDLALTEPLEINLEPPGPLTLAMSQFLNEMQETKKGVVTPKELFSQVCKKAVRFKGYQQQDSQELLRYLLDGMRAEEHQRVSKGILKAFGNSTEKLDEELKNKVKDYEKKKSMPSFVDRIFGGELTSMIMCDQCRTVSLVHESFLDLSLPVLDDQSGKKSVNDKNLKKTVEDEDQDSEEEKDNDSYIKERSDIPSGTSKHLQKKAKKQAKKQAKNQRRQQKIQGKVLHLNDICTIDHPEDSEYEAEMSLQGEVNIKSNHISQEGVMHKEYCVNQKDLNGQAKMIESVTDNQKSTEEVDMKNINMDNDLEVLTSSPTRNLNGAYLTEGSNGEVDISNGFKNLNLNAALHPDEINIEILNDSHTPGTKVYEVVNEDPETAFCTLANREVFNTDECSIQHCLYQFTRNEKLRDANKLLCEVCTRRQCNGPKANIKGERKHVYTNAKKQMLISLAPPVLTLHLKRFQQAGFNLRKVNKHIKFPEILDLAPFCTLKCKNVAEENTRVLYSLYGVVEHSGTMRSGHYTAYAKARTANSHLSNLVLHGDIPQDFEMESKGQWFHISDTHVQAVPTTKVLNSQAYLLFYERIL
Chain of UCHL1 (P09936 whole entry, looked up): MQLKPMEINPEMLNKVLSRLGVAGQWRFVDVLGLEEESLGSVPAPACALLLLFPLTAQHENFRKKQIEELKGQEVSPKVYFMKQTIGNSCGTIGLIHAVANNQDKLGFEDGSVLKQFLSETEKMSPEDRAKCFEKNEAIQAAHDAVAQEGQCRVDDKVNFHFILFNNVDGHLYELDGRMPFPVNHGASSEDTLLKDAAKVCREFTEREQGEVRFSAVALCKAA
Chain of USP10 (Q14694 whole entry): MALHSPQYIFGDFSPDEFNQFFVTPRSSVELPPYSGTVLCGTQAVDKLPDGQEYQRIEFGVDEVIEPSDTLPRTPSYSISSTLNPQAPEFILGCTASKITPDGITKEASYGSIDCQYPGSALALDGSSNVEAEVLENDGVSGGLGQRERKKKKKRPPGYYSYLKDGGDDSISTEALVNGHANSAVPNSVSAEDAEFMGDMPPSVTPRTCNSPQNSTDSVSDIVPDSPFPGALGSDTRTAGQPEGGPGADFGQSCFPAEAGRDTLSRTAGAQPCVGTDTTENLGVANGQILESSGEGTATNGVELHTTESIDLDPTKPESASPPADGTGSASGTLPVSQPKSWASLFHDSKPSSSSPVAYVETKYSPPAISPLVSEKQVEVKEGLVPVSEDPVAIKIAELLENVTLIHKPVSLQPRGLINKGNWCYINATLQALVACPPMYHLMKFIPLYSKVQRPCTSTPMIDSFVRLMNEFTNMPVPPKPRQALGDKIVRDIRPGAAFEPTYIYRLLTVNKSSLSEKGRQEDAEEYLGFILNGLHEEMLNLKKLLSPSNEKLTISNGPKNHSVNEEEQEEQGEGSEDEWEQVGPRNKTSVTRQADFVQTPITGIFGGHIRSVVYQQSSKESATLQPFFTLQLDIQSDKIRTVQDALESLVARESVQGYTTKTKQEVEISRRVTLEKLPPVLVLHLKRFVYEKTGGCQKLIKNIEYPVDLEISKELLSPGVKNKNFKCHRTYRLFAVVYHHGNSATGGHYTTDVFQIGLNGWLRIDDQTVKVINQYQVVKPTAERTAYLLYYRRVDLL

Cc1cc(C(=O)NC2CCN(C(=O)CCl)CC2)no1
active: UCHL1 -1.58
inactive: OTUD6B -0.173 | OTUD7B -0.263 | PRPF8 -0.0374 | PSMD7 -0.0768 | UCHL3 0.336 | UCHL5 -0.135 | USP10 -0.197 | USP15 -0.252 | USP16 0.021
